This excerpt belongs to a sample that is enriched for hits.
Pf Dd2 growth – Plasmodium falciparum Dd2 growth inhibition. P. falciparum Dd2 growth, SYBR Green, 72 h. Potency, µM (highest dose often 28.9 µM), usual class: inhibitors. 120,000 tested, 4.3% active. AID 1347417; active means well fitted inhibition curve with a large enough effect; further: nearly all actives have a fitted effect of over 65% in size
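Infected erythrocytes (Dd2, 0.3% parasitemia, 2.5% hematocrit final) are added to compound in RPMI-1640/Albumax II medium, grown 72 h at 37C in low oxygen, then lysed with saponin/Triton-X containing SYBR Green and read by fluorescence.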
Of the large screens only hits and unclear results are named; the others gave an inactive call.

CC(C)c1ccc(CN(Cc2ccco2)c2cnc(S(C)(=O)=O)nc2C(=O)Nc2ccc(F)cc2)cc1	Pf Dd2 growth 11.2µM
O=C1CCC2(C(=O)NCCN3CCOCC3)CCCC=C2N1c1ccccc1 (stereo unspecified)	none
COc1cccc(C2Cn3nnc(-c4nc(-c5cccc(Cl)c5)no4)c3CO2)c1 (stereo unspecified)	none
Cc1cccc(NC(=O)c2ccc(CN3CC(=O)N4CCCCC4C3=O)cc2)c1C (stereo unspecified)	none
C=CCN1CCN(C(=O)[C@@H]2C[C@@H](O)CN2C2CCN(C(=O)c3cccc(OC)c3)CC2)CC1	none
COc1cccc(Nc2ncc(-c3c(C)noc3C)c3c2OCC3)c1	none
CCOc1ccc(CCNC(=O)c2ccc(C)c(-n3c(C)nc4cccnc43)c2)cc1OCC	none
OCC1(CN2CCCC2)CCN(Cc2cc(F)cc(F)c2)CC1	none
COc1ccc(CNc2cc3c(cn2)CN(Cc2ccccc2)CCN3)cc1OC	none
O=C(c1ccc(F)c(F)c1)N1CCN(c2cc(-c3cccs3)[nH]n2)CC1	none
O=C(NCc1cccc(F)c1)N1CCCC(Cn2cnc3cccnc32)C1 (stereo unspecified)	none
Cc1cnn(C2(C(=O)O)CCN(C(=O)CCc3cnn(C)c3)CC2)c1	none
COC(=O)C1=C(C)N=C2SC=C(CC(=O)Nc3ccc(F)cc3)N2C1c1ccc(OC)cc1OC (stereo unspecified)	none
Cc1ccc(C)c(NC(=O)N2CCC(CN3CCOCC3)CC2)c1	none
Cc1ccc(NC(=O)c2ncoc2-c2ccco2)cc1Cl	none
COCc1nc2nc(-c3ccccc3)c(-c3ccc(OC)cc3)cc2n1C	none
CN(C)S(=O)(=O)N1CCCC1C(=O)Nc1ccc(-c2cccc(F)c2)cc1 (stereo unspecified)	none
Cc1ccc(NC(=O)N2Cc3[nH]cnc3C[C@H]2c2nc(-c3ccncc3)no2)cc1	none
COc1cc(OC)c(NC(=O)Cn2cnc3sc(C)c(S(=O)(=O)N4CCC(C)CC4)c3c2=O)cc1Cl	none
CCCn1c(C)cnc1CC1CCN(C(=O)c2ccc(OC)cc2OC)CC1	none
Cc1nn(C)c(C)c1CCC(=O)N1C[C@@H](Oc2ccccc2)C[C@H]1C(=O)N1CCCC1	none
CC(C)c1nc2c(c(-c3ccc(O)cc3)n1)CN(Cc1ccccc1)CC2	none
Cc1c(CO)cccc1NC(=O)c1ccc(CN2CCCC(C)C2)cc1 (stereo unspecified)	none
CC(=O)Nc1cccc(-c2cnc3n[nH]c(-c4ccc5c(c4)OCO5)c3n2)c1	Pf Dd2 growth 2.5µM
CN(Cc1ccc(-c2ccccc2)cc1)Cc1cccnc1	Pf Dd2 growth 3.98µM
COc1cc2c(cc1OC)C(CNC(=O)c1ccc(C)cc1)N(C(=O)NC(C)C)CC2 (stereo unspecified)	none
COc1ccc(-c2nc3c(c(SCC(=O)Nc4cc(C)cc(C)c4)n2)Cc2c(CO)cnc(C)c2O3)cc1	none
Cn1cnnc1CCC(=O)N[C@H](c1ccccn1)C1CC(O)C1 (stereo partly specified)	none
CN1CC(=O)N(C2CCCNCC2)Cc2c(NCc3ccccc3F)ncnc21 (stereo unspecified)	none
Cc1ccccc1-c1ccc2n(c1=O)C[C@H]1C[C@@H]2CN(C(=O)NC(C)C)C1	none
COc1ccc(-c2cn3c(n2)CO[C@@H](CNC(=O)c2ccccc2OC)C3)cc1	none
Cc1ccc(NC(=O)N2CCC(c3cc(-c4cccc(C)c4)n[nH]3)CC2)cc1	none
O=C(NCCc1ccncc1)c1coc(CN2CCN(c3ccccc3F)CC2)n1	none
CC(C)Oc1cccc2c1c(NC(=O)C1CC(=O)N(C)C1)nn2Cc1ccccc1 (stereo unspecified)	none
CCC(CC)C(=O)NC[C@@H]1C=C(C)[C@H](Cc2nc3ccc(C)cc3[nH]2)C[C@H]1C(C)C	none
Cc1cc(=O)n(CC(=O)Nc2ccc(C)c(C)c2)c(N(C)Cc2ccccc2)n1	none
O=C(NC1CCCCC1)N1Cc2[nH]cnc2C[C@H]1c1nc(-c2ccc(Cl)cc2)no1	none
CC(=O)N1CCc2c(sc3c2c(=O)n(-c2ccccc2C)c(=O)n3Cc2cccc(F)c2)C1	none
O=C(NC1CCN(c2cc(-c3ccc(Cl)cc3)[nH]n2)C1)c1ccc(Br)o1 (stereo unspecified)	Pf Dd2 growth 13µM
COc1c(Cl)cc(Cl)cc1/C=C(\C#N)c1nc2ccccc2[nH]1	Pf Dd2 growth 5.6µM
O=C1CCN(Cc2ccncc2F)CCCC(c2nc(-c3cccnc3)no2)CCN1 (stereo unspecified)	none
C=CCn1cc2c3c(cccc31)[C@H](CC(C)C)N[C@H](C(=O)NCc1ccccc1)C2	Pf Dd2 growth 7.1µM
Cc1ccc(S(=O)(=O)N2CCCC(Cn3c(C)nc4cccnc43)C2)cc1Cl (stereo unspecified)	Pf Dd2 growth 7.1µM
CCC1(N2CCN(S(=O)(=O)c3ccc(C(F)(F)F)cc3)CC2)CCN(C(=O)NC)C1 (stereo unspecified)	none
C[C@H](C(=O)N1Cc2ccccc2CC2(CCN(Cc3ccncc3)C2)C1)c1ccccc1 (stereo partly specified)	Pf Dd2 growth 10µM
COc1cccc(N2C(=O)NC(=NC3CCCC3)C23CCN(CC2CCCCC2)C3)c1 (stereo unspecified)	Pf Dd2 growth 10µM
Cc1cccc(OCCCCn2c(C3CC(=O)N(c4ccccc4Cl)C3)nc3ccccc32)c1 (stereo unspecified)	Pf Dd2 growth 3.2µM
COc1ccc(-n2cc(-c3ccc4c(c3)OCO4)n(CC(=O)Nc3cccc(C)c3)c2=O)cc1	Pf Dd2 growth 13µM

Bioassay records: PubChem BioAssay, National Center for Advancing Translational Sciences (NCATS)
